The panel holds about 83,000 compounds, 20% with a hit somewhere; the sample as a whole holds those more often.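 Results are percent growth after 48 hours of single-concentration exposure. 100 means growth as in untreated cells, lower positive values show inhibition; negative values down to -100 show cell death.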 Unmarked numbers belong to inactive results. Activity calls are given as the source filed them. The calls were made as follows: active = growth percent below 10; inactive = the rest.

Assay in all cases: NCI-60 one-dose screen, 48 h (100 = growth as untreated, 0 = no growth, -100 = all killed)
The subject of test [1] is DU-145 prostate. The following applies: 10 µM unless noted.
For test [2], the system named is MALME-3M melanoma. The conditions noted are these: 10 µM unless noted.
The subject of test [3] is MDA-MB-231 breast. The conditions noted are these: 10 µM unless noted.
The subject of test [4] is RXF 393 renal. The conditions noted are these: 10 µM unless noted.
Test [5] has as its system SF-268 CNS. The following applies: 10 µM unless noted.
Test [6] has as its system SF-295 CNS. The conditions noted are these: 10 µM unless noted.
The test system of test [7] is SF-539 CNS. The following applies: 10 µM unless noted.
In test [8] the test system is UACC-257 melanoma. The following applies: 10 µM unless noted.
Test [9] relates to M14 melanoma. The following applies: 10 µM unless noted.
Test [10] concerns HCT-15 colon. The following applies: 10 µM unless noted.
The test system of test [11] is HT29 colon. The conditions noted are these: 10 µM unless noted.
Test [12] deals with SNB-75 CNS. The following applies: 10 µM unless noted.
Test [13] relates to SNB-19 CNS. The conditions noted are these: 10 µM unless noted.
The subject of test [14] is U251 CNS. The conditions noted are these: 10 µM unless noted.
Test [15] concerns PC-3 prostate. The following applies: 10 µM unless noted.
Test [16] concerns UACC-62 melanoma. The conditions noted are these: 10 µM unless noted.
The test system of test [17] is LOX IMVI melanoma. The following applies: 10 µM.
The subject of test [18] is K-562 leukemia. The conditions noted are these: 10 µM unless noted.
In test [19] the test system is SK-MEL-5 melanoma. The conditions noted are these: 10 µM unless noted.
In test [20] the test system is SK-MEL-28 melanoma. The following applies: 10 µM unless noted.

Consider `CN1CCN(c2ccc(C(=O)/C=C/c3cc(C(F)(F)F)cc(C(F)(F)F)c3)cc2)CC1`, for which the growth in test [1] is -73.9% (active); in test [2] it was -86.5% (active); in test [3] it was -89.9% (active); in test [4] it was -86.7% (active); in [5] it was -51% (active); in [6] it was -86.4% (active). Also, the growth is -97% (active) in test [7]; -88.9% (active) in test [8]; -97.4% (active) in test [9]; -84.2% (active) in [10]; -3.47% (active) in [11]; -82.3% (active) in test [12]. The growth was -85% (active) in test [13]; -94.9% (active) in test [14]; -26.4% (active) in [15]; -85.4% (active) in [16]; -89.7% (active) in [17].
Regarding `N#Cc1ccc(C(=O)Nn2c(N)cc3ccccc3c2=O)cc1`, the growth in test [1] was 115%; in [18] it was 89.6%; in test [2] it was 77.9%; in [4], 104%; in test [5], 106%; in test [6], 99%. For the same compound, the growth is 90% in test [7]; 99.5% in test [8]; 94.5% in test [9]; 103% in test [10]; 103% in test [11]; 94.6% in test [13]. Moreover, the growth in test [14] is 98%; in [15] it was 94.6%; in test [19] it was 99.4%; in test [16], 86.1%; in test [20], 104%.
Turning to `CNC(=O)c1cccc(NC(=O)c2ccc3c(c2)nnn3/C(C#N)=C/c2ccccn2)c1`, the growth in test [1] was 21.7%; in [18], 0.0446% (active); in [2] it was -97% (active); in [4] it was -97.9% (active); in test [5], 24.4%; in test [6] it was 84.3%. Besides, the growth in test [7] is -72.8% (active); in test [8], -67.2% (active); in [9], -73.6% (active); in test [10], -31.3% (active); in [12], 73%; in [13], 71%. Besides, the growth in [14] was -12.4% (active); in [15] it was 2.89% (active); in test [19], -13.4% (active); in test [16], -86.6% (active); in test [20], -76.6% (active).
For the compound `COc1ccc(C(=O)/C=C/c2ccc3ccccc3c2)cc1S(N)(=O)=O`, the growth in test [1] was -9.03% (active); in test [2], 18.1%; in test [3] it was 6.01% (active); in [4], -60.2% (active); in test [5] it was 12.8%; in test [6], -80.5% (active). Besides, the growth was -87.9% (active) in [7]; -48.4% (active) in test [8]; -78.5% (active) in [9]; -87.1% (active) in test [10]; -26.5% (active) in test [11]; -49.6% (active) in [13]. Further, the growth in test [14] was -96.3% (active); in [15] it was -11.9% (active); in test [16], -55.6% (active); in test [17], -89.1% (active); in test [20], -41.5% (active).
`COc1cccc(/C=C/C(=O)c2ccc(OC)c(S(N)(=O)=O)c2)c1`: the growth in test [1] was 31.8%; in [2], 71.2%; in test [3], 49.4%; in test [4], 41.7%; in test [5], 39.5%; in test [6], 34.6%. Also, the growth in test [7] was -11.6% (active); in test [8], 65.8%; in test [9], 41.2%; in [10], -7.46% (active); in test [11], 4.06% (active); in test [12], 20.6%. Besides, the growth in test [13] was 27%; in test [14], -31.2% (active); in test [15], 48%; in test [16] it was 52.6%; in test [17], -69.9% (active); in test [20] it was 60.8%.
For the compound `O=C1Nc2ccc([N+](=O)[O-])cc2C1=Nc1ccccc1`, the growth in [1] was 114%; in test [2] it was 100%; in [3], 95.3%; in [4] it was 143%; in [5], 98.9%; in test [6] it was 90.7%. Also, the growth is 91.8% in test [7]; 134% in test [8]; 104% in [9]; 92.5% in test [10]; 122% in test [11]; 101% in [12]. The growth in [13] is 96.6%; in [14], 106%; in [15], 94.4%; in test [16] it was 59.7%; in test [17] it was 97.2%; in [20], 108%.
Consider `COc1ccc(C(=O)Nc2n[nH]c(Nc3ccccc3)c2C#N)cc1`, for which the growth in test [1] is 119%; in test [2], 97.8%; in test [3] it was 103%; in test [4] it was 118%; in test [5] it was 97.3%; in [6] it was 92.8%. The growth in [7] is 98.3%; in test [8], 137%; in test [9], 109%; in test [10] it was 102%; in [11] it was 112%; in test [12], 112%. Besides, the growth is 99.5% in [13]; 111% in [14]; 111% in test [15]; 99.6% in [16]; 98.3% in [17]; 103% in test [20].
Turning to `COc1ccc(C(=O)/C=C/c2cccc3ccccc23)cc1S(N)(=O)=O`, the growth in test [1] was 13.2%; in test [2], 30.1%; in test [3] it was 21.8%; in test [4], -59.4% (active); in [5] it was 14.4%; in [6], -61.7% (active). Besides, the growth was -83.4% (active) in [7]; -42.6% (active) in [8]; -74% (active) in [9]; -65.3% (active) in [10]; -39.5% (active) in test [11]; 51.2% in [12]. Besides, the growth in test [13] is 10.5%; in test [14] it was -93.9% (active); in [15], 12.8%; in [16] it was -58% (active); in [17], -84.2% (active); in test [20] it was -50.8% (active).
With `C/C(=N\Nc1ccc(S(N)(=O)=O)cc1)c1ccc(N=Nc2c(Nc3ccccc3)[nH][nH]c2=O)cc1`, the growth in [1] was 13.8%; in test [2], -65.9% (active); in test [3], -31.3% (active); in test [4], -24.1% (active); in [5], 9.33% (active); in [6], 5.12% (active). The growth in [7] was -77.4% (active); in test [8], 5.63% (active); in test [9], -62.5% (active); in [10], 36.7%; in test [11], 4.54% (active); in test [12] it was 21%. Besides, the growth is -5.15% (active) in [13]; -46.7% (active) in test [14]; 20% in test [15]; -40.7% (active) in test [16]; -41.2% (active) in test [17]; -54.1% (active) in [20].

For the origin of these results see PubChem BioAssay (NCI).
